The values below come from ChEMBL document CHEMBL4513216, “Probing the Open Global Health Chemical Diversity Library for Multistage-Active Starting Points for Next-Generation Antimalarials” (ACS Infect Dis, 2020).

The whole screen tested about 68,000 compounds, of which about 2,700 (4%) showed an effect of 50% or more. This is one part of a sample in which strong results are shown more often than they occur.

The test has as its system Plasmodium berghei. The test is described as follows: Screen against P. berghei liver stage (PbLuc), transformed with Luciferase, at 2uM. The test is classed as functional, HepG2. The following applies: tested at 2 uM.
`Cc1cc(C2CCCN(CCc3ccccn3)C2)n[nH]1` (stereo not drawn): the INHIBITION is listed as -12.48%.
The figure for `Cc1ccc2nc(CN(C)Cc3n[nH]c4c3CCCCC4)[nH]c2c1C` is -17.01%; for `Cc1noc(C)c1CN1CCn2cc(CNc3ccccn3)nc2C1` it is 6.07%.
The figure for `O=C(NCc1cc(-c2ccccc2)no1)NC1CCCCNC1=O` (stereo not drawn) is 65.38%.
On to `Cc1cc(N(C)C)nc(N2CCn3c(C)nnc3C2)n1`, for which the INHIBITION came out at 29.13%.
Next, `Cc1ccnn1CCCNC(=O)C1CCN(S(C)(=O)=O)CC1`: -11.34%; `CC(O)CN1CCN(Cc2coc(-c3ccccc3Cl)n2)CC1` (stereo not drawn): -7.16%.
With `CNC(=O)CN1CCOCC12CCN(Cc1ccncc1)CC2`, the INHIBITION is recorded as 34.47%.
Next, `CC(C)N1CCC(c2n[nH]cc2S(C)(=O)=O)CC1`: 53.59%.
Next, `CCOc1ncnc2c1CCN(c1cc(C(F)(F)F)ncn1)CC2`: -17.38%.
For the compound `COCC(=O)N1C[C@H]2CCCC(OCc3cccnc3)[C@H]2C1` (stereo partly drawn), the INHIBITION is listed as -34.83%.
Next, `Cc1cc(C(=O)N2CCC(c3nccn3Cc3ccncc3)CC2)no1`: 17.75%; `Cc1cc(C)c(CNC(=O)NCc2ccc3c(c2)CCC3)c(=O)[nH]1`: -7.02%; `CC(C)(C)c1cnc(CN2C(=O)CC3(CCSC3)C2=O)o1` (stereo not drawn): 53.99%.
With `CNC(=O)CN1CCCC1c1ccccc1Br` (stereo not drawn), the INHIBITION is given as 1.9%.
The figure for `Cc1csc(NC(=O)c2cnc(C3CCCN3)cn2)n1` (stereo not drawn) is 14.47%; for `CCCc1nc(CN2CCOC(Cn3cncn3)C2)no1` (stereo not drawn) it is 37.52%.
In the case of `Cc1nc(C(C)C)sc1C(=O)NCCSc1ccccn1`, the INHIBITION stood at -103.61%.
Next, `COc1cc2[nH]c(=O)c(CN3CCC[C@H]3CO)cc2c(OC)c1OC`: 63.1%.
Consider `CCOC(=O)NC(CNC(=O)c1ncccn1)CC(C)C` (stereo not drawn), for which the INHIBITION was 2.41%.
With `O=S(=O)(C1CC1)N1CCCn2nnc(Cn3cccc3)c2C1`, the INHIBITION is reported as 23.81%.
Next, `CNC(=O)C1(c2cnccn2)CCCN1C(=O)c1ccccn1` (stereo not drawn): -3.55%; `Cc1ccc(C)c(OCc2cc(C(=O)N(C)Cc3nonc3C)no2)c1`: 50.86%.
The figure for `CC(=O)N1CCC2(CCCN(S(=O)(=O)c3ccc(F)cc3)C2)C1` (stereo not drawn) is -8.04%; for `COCCc1noc(CNC(=O)C2CC(=O)N(C(C)(C)C)C2)n1` (stereo not drawn) it is -28.97%; for `Cn1cc(C(=O)N2CCOc3ccccc32)ccc1=O` it is -31.6%.
The figure for `Cc1nc(CCN)cc(N2CCC(O)(c3ccc(Cl)cc3)CC2)n1` is 11.38%; for `Cc1cccc(-c2noc(C)c2C(=O)NC2CCCOC2)c1` (stereo not drawn) it is -3.96%; for `CN(C)C(=O)c1ccn(-c2ccc3ccccn23)n1` it is 6.35%.
With `Cn1nc(C2CCCN2)c2c(C(=O)NC3CC3)cc(C3CC3)nc21` (stereo not drawn), the INHIBITION is reported as 11.43%.
On to `COCCNC(=O)C(C)n1nc(-c2ccco2)cc(N)c1=O` (stereo not drawn), for which the INHIBITION is recorded as 54.2%.
The figure for `O=C(NCc1ccccn1)c1cncc(C2CCCN2)n1` (stereo not drawn) is 20.28%.
The figure for `Cn1cc(CN2CCC(F)(F)C3(CCN(c4ncccn4)C3)C2)cn1` (stereo not drawn) is 11.54%; for `N#Cc1ccc(OC2CCN(CC(=O)NCC3CCCO3)CC2)cc1` (stereo not drawn) it is -27.4%; for `OCCN1CCN(Cc2coc(-c3ccccc3Cl)n2)CC1` it is 58.53%.
As for `CC(CNC(=O)N1CCN(c2cnccn2)CC1)Cc1cccs1` (stereo not drawn), the INHIBITION was 17.75%.
For the compound `CC1(C)CN(CC(F)(F)F)CCN1CC(=O)NC1CC1`, the INHIBITION came to 65.42%.
The figure for `Cn1nc2c(cc1=O)CN(CCOc1ccccc1C#N)CC2` is -45.4%; for `Cc1cc(-c2cnn(CCNC(=O)C3CC3)c2C2CC2)on1` it is -39.92%.
Consider `Cc1ccc(CN(C)C(=O)Cn2nc(-c3ccc(F)cc3)oc2=O)cc1`, for which the INHIBITION is recorded as 5.28%.
The figure for `CNC(=O)C1(c2cnccn2)CCCN1C(=O)Cc1ccsc1` (stereo not drawn) is 36.82%; for `Cc1nc(CC(=O)N2CCC(c3ccn4nccc4n3)CC2)cs1` it is 3.03%; for `CCC(=O)NC1CCCN(C(=O)Nc2cc(-c3ccccc3)on2)C1` (stereo not drawn) it is 80.45%.
The figure for `O=C(CNC(=O)Nc1c(F)cccc1Oc1ccccc1)NC1CC1` is -40.7%.
The figure for `COCc1cccc(NC(=O)NCCCN(C)S(C)(=O)=O)c1` is 30.98%; for `CCCS(=O)(=O)NCC(O)c1c(Cl)cccc1Cl` (stereo not drawn) it is -35.21%.
Consider `Cc1cccnc1CC(C)Nc1nc(N)nc2c1CCNC2` (stereo not drawn), for which the INHIBITION is recorded as 22.63%.
Next, `O=C(Nc1cccnc1)C1CCN(c2cc(-n3ccnc3)ncn2)CC1`: 3.38%; `Cn1ncc2c1CCCC2NCc1ccc(Cl)s1` (stereo not drawn): -21.31%.
Next, `O=c1c2ccc(C(F)(F)F)cc2ncn1CCCN1CCCCC1CO` (stereo not drawn): -13.49%; `CN(C)C(=O)c1csc(-c2ccoc2)n1`: 38.83%.
The figure for `Cc1n[nH]cc1CNC1CCN(c2cccc(C(F)(F)F)c2)CC1` is 78.72%; for `CC(=O)Nc1ccc(CNC2CC(=O)N(Cc3cccc(F)c3)C2)cc1` (stereo not drawn) it is -34.5%.
